We go through 40 molecules from PubChem BioAssay (Tox21).

Inconclusive results are not listed. A call without a number means that no potency is given here. The source made the active and inactive calls. Calls come from the whole dose curve; as a rule, active = well fitted cell-killing curve with a large enough effect in the repeat runs; inconclusive = weak or mixed curves, or effect the other way; inactive = no such curve, though single readings can be large or run the other way.

This test can be described thus: qHTS assay for small molecule activators of the heat shock response signaling pathway - cell viability counter screen (AID 743209). Note: nearly all actives have a fitted effect of over 50% in size. Conditions: HSE-bla HeLa viability, CellTiter-Glo luminescence, 5 h; series mostly up to 62.6 µM; activity change, negative = cytotoxicity: at the top concentration. An excerpt: U.S. Tox21 Program National Center for Advancing Translational Sciences [NCATS] NIH Chemical Genomics Center [NCGC] U.S. Environmental Protection Agency [EPA] National Institutes of Environmental Health Sciences [NIEHS] National Toxicology Program [NTP] U.S. Food and Drug Administration [FDA] Tox21 Assay Overview: Various chemicals, environmental and physiological stress conditions may lead to the activation of heat shock response/ unfolded protein response (HSR/UPR). There are three heat shock transcription factors (HSFs) (HSF-1, -2, and -4) mediating transcriptional regulation of the human HSR. To identify the compounds that activate HSR signaling, HSE-bla HeLa cell line (Invitrogen, Carlsbad, CA, USA) containing a beta-lactamase reporter gene under the control of the heat shock response elements was used to screen Tox21 10K compound library. The cytotoxicity of the Tox21 compound library against the HSE-bla HeLa cell line was tested in parallel by measuring the cell viability using CellTiter-Glo assay (Promega, Madison, WI) in the same wells.
Tox21 Assay Protocol Summary: The CellSensor HSE-bla HeLa cells (Invitrogen, Carlsbad, CA, USA) were dispensed at 1500 cells/6uL/well into 1536-well black wall/clear bottom plates using a Multidrop combi (Thermo Fisher Scientific, Waltham, MA) dispenser. After the assay plates were incubated at 37 C and 5% CO2 overnight, 23 nL of compounds dissolved in DMSO, positive controls or DMSO only was transferred to the assay plate by a Pintool station (Kalypsys, San Diego, CA). The plates were incubated at 37 C for 5 h. After 1 uL of LiveBLAzerTM B/G FRET substrate was added using a Flying Reagent Dispenser (FRD, Beckman Coulter, Indianapolis, IN, USA), the plates were incubated at room temperature for 2.5 h, and fluorescence intensity was measured by an Envision plate reader (PerkinElmer, Shelton, CT). For cell viability readout that measures cytotoxicity, 3 ul/well of CellTiter-Glo reagent was added into the assay plates using a FRD. After 30 min incubation at room temperature, the luminescence intensity in the plates was measured using a ViewLux (PerkinElmer) plate reader.
For orientation: In qHTS, concentration-response curves come from the screen itself.
On to `O=C(Cl)c1ccc(C(=O)Cl)cc1`, for which the Potency result was “inactive”.

Turning to `OC[C@H]1O[C@@H](Oc2ccc(O)cc2)[C@H](O)[C@@H](O)[C@@H]1O`, the Potency entry was “inactive”.

Take `CC(C)(CO)CO`: the Potency entry was “inactive”.

With `CC/C=C(\C(=O)N[C@@H]1C(=O)N2C(C(=O)OCOC(=O)C(C)(C)C)=C(COC(N)=O)CS[C@H]12)c1csc(N)n1`, the Potency entry is “inactive”.

As to `O=C1CCCCCCCCCCC1`, the Potency entry is “inactive”.

On to `CCCCCCCCCCCCCC(=O)O`, for which the “activity change, negative = cytotoxicity” value is -0.0993% (inactive).

As for `CCCOC(=O)NCCCN(C)C`, the Potency entry was “inactive”.

With `O=Cc1ccc(CO)o1`, the Potency entry was “inactive”.

Consider `NC(N)=S`, for which the Potency entry is “inactive”.

On to `COC(=O)/C=C\C(=O)OC`, for which the Potency entry was “inactive”.

`COCN(COC)c1nc(N(COC)COC)nc(N(COC)COC)n1`: the “activity change, negative = cytotoxicity” value was -4.68% [at 81.1 µM] (inactive).

With `Cc1ccc(C)c(S(=O)(=O)O)c1`, the Potency entry was “inactive”.

As for `CCCCCCC(=O)O`, the Potency result is “inactive”.

As for `CC(COCC(C)OC(=O)c1ccccc1)OC(=O)c1ccccc1` (stereo not given), the Potency entry is “inactive”.

For the molecule `Cc1ccc(C(C)C)cc1`, the Potency result was “inactive”.

Regarding `NC1CCCCC1N` (stereo not given), the Potency entry was “inactive”.

In the case of `CC(=O)OC/C=C(\C)CCC=C(C)C`, the Potency result is “inactive”.

Turning to `OCCOCCOCCOCCOCCO`, the Potency entry was “inactive”.

Consider `CC(=O)C(C)C`, for which the Potency result is “inactive”.

Consider `Cc1nnc(NS(=O)(=O)c2ccc(N)cc2)s1`, for which the Potency result was “inactive”.

For the molecule `O=C(O)C1=NN(c2ccc(S(=O)(=O)O)cc2)C(=O)C1`, the Potency result is “inactive”.

For `N[C@@H](Cc1cc(I)c(Oc2ccc(O)c(I)c2)c(I)c1)C(=O)O`, the Potency result was “inactive”.

For `C=C(C)CC(C)(C)C`, the Potency entry is “inactive”.

Consider `COC(=O)CCCCC(=O)OC`, for which the Potency entry was “inactive”.

Take `CCN(CC)CCNC(=O)c1ccc(N)cc1`: the Potency result is “inactive”.

Consider `COc1c(Cl)ccc(Cl)c1C(=O)O`, for which the Potency result is “inactive”.

With `COc1ccc2cc3[n+](cc2c1OC)CCc1cc2c(cc1-3)OCO2`, the Potency result was “inactive”.

Take `Cc1cc(C)c(O)c(C)c1`: the Potency result is “inactive”.

As to `Cc1ccc(Cl)cc1`, the Potency result was “inactive”.

As for `COC(=O)OC`, the Potency result is “inactive”.

As for `Cc1ncc(CO)c(CO)c1O`, the Potency entry is “inactive”.

With `COc1cc(NC(=O)CC(C)=O)c(OC)cc1Cl`, the Potency entry is “inactive”.

Regarding `C=CC(=O)NCOCCCC`, the Potency result was “inactive”.

For `CC(O)CNCC(C)O` (stereo not given), the Potency result is “inactive”.

For the molecule `Cc1cc(CC(=O)O)n(C)c1C(=O)c1ccc(Cl)cc1`, the Potency entry is “inactive”.

Take `NC(=O)NC(N)=O`: the Potency result is “inactive”.

Take `CCn1cc(C(=O)O)c(=O)c2cc3c(cc21)OCO3`: the Potency result was “inactive”.

As to `CC(=O)OC(C)(C)C1CC=C(C)CC1` (stereo not given), the Potency entry was “inactive”.

As to `O=C(NCC1CCCCN1)c1cc(OCC(F)(F)F)ccc1OCC(F)(F)F` (stereo not given), the “activity change, negative = cytotoxicity” value was 4.1% (inactive).

Take `CC(=O)CC(=O)N(C)C`: the Potency result was “inactive”.
